# Results reported in PubChem BioAssay (Tox21).
# A number with no mark means an inactive call. Results filed as inconclusive are left out. Entries that show only a call come without a potency. The source made the active and inactive calls. Unless noted, calls come from the whole dose curve; as a rule, active = well fitted curve in the direction sought with a large enough effect in the repeat runs; inconclusive = weak or mixed curves; inactive = no such curve, though single readings can be large; an effect the other way counts as inactive or inconclusive.
# Key:
# [1] = qHTS assay for small molecule agonists of the p53 signaling pathway (AID 651631; calls by dose curve; note: nearly all actives have a fitted effect of over 15% in size; note: potency is the fitted concentration of half-maximal effect)
# Outline: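 Testing took place in human colorectal HCT-116 cells with stable p53RE-driven beta-lactamase. After 16 h of compound exposure at 37 °C, a FRET substrate was added and fluorescence recorded 2 h later.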
# [2] = qHTS assay for small molecule agonists of the p53 signaling pathway - cell viability (AID 651633; calls by dose curve; note: nearly all actives have a fitted effect of over 30% in size; note: potency is the fitted concentration of half-maximal effect)
# Outline: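 Viability counter-read: CellTiter-Glo luminescence (30 min, room temperature) in the same p53RE-bla plates. These plates had been exposed to compounds for 16 h at 37 C.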
# [3] = qHTS assay for small molecules that induce genotoxicity in human embryonic kidney cells expressing luciferase-tagged ATAD5 - cell viability (AID 651634; calls by dose curve; note: nearly all actives have a fitted effect of over 25% in size)
# Outline: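 15.5 hr compound or vehicle exposure of HEK293T cells expressing luciferase-tagged ATAD5 at 37C; live-cell protease activity is read by fluorescence after 30 min of CellTiter-Fluor.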
# [4] = qHTS assay for small molecule disruptors of the mitochondrial membrane potential - cell viability (AID 720634; calls by dose curve; note: nearly all actives have a fitted effect of over 20% in size; note: potency is the fitted concentration of half-maximal effect)
# Outline: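 In this qHTS format, HepG2 cells plated overnight were pinned with compound, incubated 1 hr, and assayed for ATP luminescence with CellTiter-Glo after m-MPI dye addition.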
# [5] = qHTS assay for small molecule disruptors of the mitochondrial membrane potential (AID 720635); note: potency is the fitted concentration of half-maximal effect
# Outline: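 Mitochondrial membrane potential tracked with Mito-MPS dye, red aggregates (ex 540/em 590 nm) against green monomers (ex 490/em 535 nm). Compound treatment 1 hr at 37C, dye 30 min in HepG2.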
# [6] = qHTS assay to test for compound auto fluorescence at 590 nm (red) in HepG2 cells (AID 720674)
# Outline: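 1 hr compound incubation on HepG2 cells, 37 C, 5% CO2; plate read ex 540 nm / em 590 nm; intensities reported as Rose Bengal sodium equivalents.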
# [7] = qHTS assay to test for compound auto fluorescence at 535 nm (green) in HepG2 cells (AID 720675)
# [8] = qHTS assay to test for compound auto fluorescence at 460 nm (blue) in HEK293 cells (AID 720678)
# Outline: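 Blue read-out at excitation 405 nm and emission 460 nm follows overnight compound exposure of HEK293 cells at 37C in 5% CO2. Activity is given as auto fluorescence equivalency to triamterene.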
# [9] = qHTS assay to test for compound auto fluorescence at 590 nm (red) in HEK293 cells (AID 720679)
# Outline: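 Red channel, Ex/Em 540/590nm; signal expressed as equivalency to Rose Bengal sodium. HEK293, 2,000 cells/well, 10% dialyzed FBS; 23 nL compound pinned after 4-5 hr attachment; overnight 37C/5% CO2 before reading.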
# [10] = qHTS assay to test for compound auto fluorescence at 535 nm (green) in HEK293 cells (AID 720680)
# [11] = qHTS assay to test for compound auto fluorescence at 460 nm (blue) in HEK293 cell free culture (AID 720681)
# Outline: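 Blue fluorescence (Ex 405/Em 460 nm, triamterene-equivalent) was read immediately after pin transfer of compound or DMSO into medium (DMEM, 10% FBS) without cells.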
# [12] = qHTS assay to test for compound auto fluorescence at 535 nm (green) in HEK293 cell free culture (AID 720682)
# Outline: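 DMEM + 10% FBS, cell-free; cpd or DMSO pinned in; Ex485/Em535 read; output as fluorescein-equivalent signal.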
# [13] = qHTS assay to test for compound auto fluorescence at 590 nm (red) in HEK293 cell free culture (AID 720683)
# Outline: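 Red-channel autofluorescence of compounds in culture medium (DMEM, 10% FBS), no cells, measured at 540/590 nm. Rose Bengal sodium is the reference fluorophore for equivalence.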
# [14] = qHTS assay to test for compound auto fluorescence at 590 nm (red) in HepG2 cell free culture (AID 720684)
# Outline: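 No cells present: MEM + 10% FBS only. Compound pinned in, red label read (540/590 nm). Activity = fluorescence equivalent to Rose Bengal sodium.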
# [15] = qHTS assay to test for compound auto fluorescence at 460 nm (blue) in HepG2 cell free culture (AID 720685)
# Outline: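 Cell-free plates of MEM plus 10% FBS received 23 nL compound or DMSO vehicle; blue-channel (405/460 nm) intensity scored against triamterene as reference fluorophore.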
# [16] = qHTS assay to test for compound auto fluorescence at 535 nm (green) in HepG2 cell free culture (AID 720686)
# [17] = qHTS assay to test for compound auto fluorescence at 460 nm (blue) in HepG2 cells (AID 720687)
# Outline: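 Blue-channel autofluorescence (Ex/Em 405/460 nm, triamterene-equivalent) was measured after 1 hr compound exposure at 37 C, 5% CO2. Cells were HepG2, plated overnight at 37 C in MEM plus 10% FBS.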
# [18] = molecular target: Glucocorticoid receptor (Homo sapiens) (UniProt P04150); assay: qHTS assay to identify small molecule agonists of the glucocorticoid receptor (GR) signaling pathway (AID 720691; active = well fitted activation curve with a large enough effect in the signal ratio in the repeat runs, not every such curve was filed as active; the % refers to the signal ratio)
# Outline: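 Measures GR pathway activation through a GRE-beta-lactamase reporter stably integrated in HeLa cells, with 18 h compound treatment at 37 C and fluorescence detection using a FRET substrate.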
# [19] = molecular target: Glucocorticoid receptor (Homo sapiens) (UniProt P04150); assay: qHTS assay to identify small molecule antagonists of the glucocorticoid receptor (GR) signaling pathway (AID 720692; active = well fitted inhibition curve with a large enough effect in the signal ratio in the repeat runs, not every such curve was filed as active; the % refers to the signal ratio)
# Outline: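 Tox21 10K library screened in concentration-response for blockade of dexamethasone (5 nM final)-induced GRE-bla reporter activity in HeLa cells; 18 h treatment, fluorescence read.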
# [20] = qHTS assay for small molecules that induce genotoxicity in human embryonic kidney cells expressing luciferase-tagged ATAD5 (AID 651632); note: nearly all actives have a fitted effect of over 15% in size; note: potency is the fitted concentration of half-maximal effect
# Outline: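 Concentration-response screen for ATAD5 upregulation in HEK293T luciferase reporter cells; 16 hr treatment at 37C, then luminescence after 30 min with Amplite at room temperature.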
# Sequence of Glucocorticoid receptor (Homo sapiens) (P04150 whole entry, looked up): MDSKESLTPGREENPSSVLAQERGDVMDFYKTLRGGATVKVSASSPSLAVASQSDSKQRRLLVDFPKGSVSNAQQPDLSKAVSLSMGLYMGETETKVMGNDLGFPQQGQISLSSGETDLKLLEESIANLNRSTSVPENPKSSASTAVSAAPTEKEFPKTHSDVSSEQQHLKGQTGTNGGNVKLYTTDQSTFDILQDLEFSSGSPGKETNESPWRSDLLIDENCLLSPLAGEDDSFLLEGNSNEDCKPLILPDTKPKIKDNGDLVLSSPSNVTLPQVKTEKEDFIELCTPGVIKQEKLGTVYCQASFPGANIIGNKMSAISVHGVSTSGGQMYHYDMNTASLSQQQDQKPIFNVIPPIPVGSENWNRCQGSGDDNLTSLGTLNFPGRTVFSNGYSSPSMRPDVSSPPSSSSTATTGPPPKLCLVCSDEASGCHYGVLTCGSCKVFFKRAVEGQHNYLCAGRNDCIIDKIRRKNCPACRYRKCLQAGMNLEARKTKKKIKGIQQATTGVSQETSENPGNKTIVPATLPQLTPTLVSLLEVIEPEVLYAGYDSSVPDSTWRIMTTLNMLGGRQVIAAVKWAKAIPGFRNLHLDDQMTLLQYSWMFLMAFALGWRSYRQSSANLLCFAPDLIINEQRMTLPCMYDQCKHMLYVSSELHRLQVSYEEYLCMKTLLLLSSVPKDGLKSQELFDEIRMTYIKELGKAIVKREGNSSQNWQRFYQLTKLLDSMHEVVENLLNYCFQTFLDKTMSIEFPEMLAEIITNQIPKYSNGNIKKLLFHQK
compound,measurement,setting,value
CCOC(=O)c1ccc(OCCN2C[C@H](O)[C@@H](O)[C@H](O)[C@H]2CO)cc1,Potency,[1],inactive
same,Potency,[2],inactive
same,Potency,[3],inactive
same,Potency,[4],inactive
same,Potency,[5],inactive
same,outcome,[6],inactive
same,outcome,[7],inactive
same,Potency,[8],inactive
same,outcome,[9],inactive
same,outcome,[10],inactive
same,Potency,[11],inactive
same,outcome,[12],inactive
same,outcome,[13],inactive
same,outcome,[14],inactive
same,Potency,[15],inactive
same,outcome,[16],inactive
same,Potency,[17],inactive
same,Potency,[18],inactive
same,Potency,[19],inactive
O=C=Nc1cccc(C(F)(F)F)c1,Potency,[1],inactive
same,Potency,[20],inactive
same,Potency,[2],inactive
same,Potency,[5],2150 nM (active)
same,outcome,[6],inactive
same,outcome,[7],inactive
same,Potency,[8],inactive
same,outcome,[9],inactive
same,outcome,[10],inactive
same,Potency,[11],inactive
same,outcome,[12],inactive
same,outcome,[13],inactive
same,outcome,[14],inactive
same,Potency,[15],inactive
same,outcome,[16],inactive
same,Potency,[17],inactive
same,Potency,[18],inactive
O=C1NC(=O)c2cc([N+](=O)[O-])ccc21,Potency,[1],inactive
same,Potency,[2],inactive
same,Potency,[3],inactive
same,Potency,[4],inactive
same,outcome,[6],inactive
same,outcome,[7],inactive
same,Potency,[8],inactive
same,outcome,[9],inactive
same,outcome,[10],inactive
same,Potency,[11],inactive
same,outcome,[12],inactive
same,outcome,[13],inactive
same,outcome,[14],inactive
same,Potency,[15],inactive
same,outcome,[16],inactive
same,Potency,[17],inactive
same,Potency,[18],inactive
O=Cc1c2ccccc2c(Cl)c2ccccc12,Potency,[1],inactive
same,Potency,[2],inactive
same,Potency,[3],inactive
same,Potency,[4],inactive
same,Potency,[5],8420 nM (active)
same,outcome,[6],inactive
same,outcome,[7],inactive
same,Potency,[8],inactive
same,outcome,[9],inactive
same,outcome,[10],inactive
same,Potency,[11],inactive
same,outcome,[12],inactive
same,outcome,[13],inactive
same,outcome,[14],inactive
same,Potency,[15],inactive
same,outcome,[16],inactive
same,Potency,[17],inactive
same,Potency,[18],inactive
CC(C)C(O)(c1ccc(OC(F)(F)F)cc1)c1cncnc1 (stereo unspecified),Potency,[1],inactive
same,Potency,[2],inactive
same,Potency,[3],inactive
same,Potency,[4],inactive
same,outcome,[6],inactive
same,outcome,[7],inactive
same,Potency,[8],inactive
same,outcome,[9],inactive
same,outcome,[10],inactive
same,Potency,[11],inactive
same,outcome,[12],inactive
same,outcome,[13],inactive
same,outcome,[14],inactive
same,Potency,[15],inactive
same,Potency,[17],inactive
same,Potency,[18],inactive
CCC1NC(=O)c2cc(S(N)(=O)=O)c(Cl)cc2N1 (stereo unspecified),Potency,[1],inactive
same,Potency,[2],inactive
same,Potency,[3],inactive
same,Potency,[4],inactive
same,"fluorescence, relative to Rose Bengal",[6],0.403% [at 18.6 µM]
same,"fluorescence, % of fluorescein control",[7],0.161% [at 18.6 µM]
same,"fluorescence, % of triamterene",[8],-0.286% [at 18.6 µM]
same,"fluorescence, % of fluorescent control",[9],-0.132% [at 18.6 µM]
same,"fluorescence, % of fluorescein",[10],-0.0959% [at 18.6 µM]
same,"fluorescence, % of fluorescent control",[11],-0.0955% [at 18.6 µM]
same,activity change,[12],-0.178% [at 18.6 µM]
same,"fluorescence, % of fluorescent control",[13],-0.121% [at 18.6 µM]
same,"fluorescence, % of fluorescent control",[15],-0.0342% [at 18.6 µM]
same,"fluorescence, % of fluorescent control",[17],-0.0496% [at 18.6 µM]
same,Potency,[18],inactive
same,Potency,[19],inactive
CCCCCCNC(=O)n1cc(F)c(=O)[nH]c1=O,Potency,[1],1500 nM (active)
same,Potency,[2],668 nM (active)
same,Potency,[3],inactive
same,Potency,[4],inactive
same,outcome,[6],inactive
same,outcome,[7],inactive
same,Potency,[8],inactive
same,outcome,[9],inactive
same,outcome,[10],inactive
same,Potency,[11],inactive
same,outcome,[12],inactive
same,outcome,[13],inactive
same,outcome,[14],inactive
same,Potency,[15],inactive
same,outcome,[16],inactive
same,Potency,[17],inactive
same,Potency,[18],inactive
C=CC(=O)[O-].C=CC(=O)[O-].[Zn+2],Potency,[1],inactive
same,Potency,[2],inactive
same,Potency,[3],inactive
same,Potency,[4],inactive
same,outcome,[6],inactive
same,outcome,[7],inactive
same,Potency,[8],inactive
same,outcome,[9],inactive
same,outcome,[10],inactive
same,Potency,[11],inactive
same,outcome,[12],inactive
same,outcome,[13],inactive
same,outcome,[14],inactive
same,Potency,[15],inactive
same,outcome,[16],inactive
same,Potency,[18],inactive
CC(C)(O)c1ccc(CNC(=O)c2cccnc2Oc2ccc3nonc3c2)cc1,Potency,[1],inactive
same,Potency,[2],inactive
same,Potency,[3],inactive
same,Potency,[4],inactive
same,Potency,[5],inactive
same,outcome,[6],inactive
same,outcome,[7],inactive
same,outcome,[9],inactive
same,outcome,[10],inactive
same,Potency,[11],inactive
same,outcome,[12],inactive
same,outcome,[13],inactive
same,outcome,[14],inactive
same,Potency,[15],inactive
same,Potency,[17],inactive
same,Potency,[18],inactive
same,Potency,[19],inactive
CC(C)C[C@H](NC(=O)[C@H](CCc1ccccc1)NC(=O)CN1CCOCC1)C(=O)N[C@@H](Cc1ccccc1)C(=O)N[C@@H](CC(C)C)C(=O)[C@@]1(C)CO1,Potency,[1],66.8 nM (active)
same,Potency,[20],106 nM (active)
same,Potency,[2],335 nM (active)
same,Potency,[4],inactive
same,outcome,[6],inactive
same,outcome,[7],inactive
same,Potency,[8],inactive
same,outcome,[9],inactive
same,outcome,[10],inactive
same,Potency,[11],inactive
same,outcome,[12],inactive
same,outcome,[13],inactive
same,outcome,[14],inactive
same,Potency,[15],inactive
same,Potency,[17],inactive
CN1C(=O)N(c2ccccc2Br)Cc2cnc(Nc3ccc4c(c3)OCC(CO)O4)nc21 (stereo unspecified),Potency,[1],19300 nM (active)
same,Potency,[20],inactive
same,Potency,[4],48600 nM (active)
same,Potency,[5],24300 nM (active)
same,outcome,[6],inactive
same,outcome,[7],inactive
same,Potency,[8],inactive
same,outcome,[9],inactive
same,outcome,[10],inactive
same,Potency,[11],inactive
same,outcome,[12],inactive
same,outcome,[13],inactive
same,outcome,[14],inactive
same,Potency,[15],inactive
same,outcome,[16],inactive
Nc1cccc2c1CN(C1CCC(=O)NC1=O)C2=O (stereo unspecified),Potency,[20],inactive
same,Potency,[2],inactive
same,Potency,[3],inactive
same,Potency,[4],inactive
same,Potency,[5],inactive
same,outcome,[6],inactive
same,outcome,[7],inactive
same,Potency,[8],inactive
same,outcome,[9],inactive
same,outcome,[10],inactive
same,Potency,[11],inactive
same,outcome,[12],inactive
same,outcome,[13],inactive
same,outcome,[14],inactive
same,Potency,[15],inactive
same,outcome,[16],inactive
same,Potency,[17],inactive
same,Potency,[18],inactive
CN1C(=O)OC(C)(C)C1=O,Potency,[20],inactive
same,Potency,[2],inactive
same,Potency,[3],inactive
same,Potency,[4],inactive
same,outcome,[6],inactive
same,outcome,[7],inactive
same,Potency,[8],inactive
same,outcome,[9],inactive
same,outcome,[10],inactive
same,Potency,[11],inactive
same,outcome,[12],inactive
same,outcome,[13],inactive
same,outcome,[14],inactive
same,Potency,[15],inactive
same,outcome,[16],inactive
same,Potency,[17],inactive
same,Potency,[18],inactive
same,Potency,[19],inactive
CCCCN1CCCC1C(=O)Nc1c(C)cc(C)cc1C (stereo unspecified),Potency,[20],inactive
same,Potency,[2],inactive
same,Potency,[3],inactive
same,Potency,[4],inactive
same,outcome,[6],inactive
same,outcome,[7],inactive
same,Potency,[8],inactive
same,outcome,[9],inactive
same,outcome,[10],inactive
same,Potency,[11],inactive
same,outcome,[12],inactive
same,outcome,[13],inactive
same,outcome,[14],inactive
same,Potency,[15],inactive
same,outcome,[16],inactive
same,Potency,[17],inactive
same,Potency,[18],inactive
